In the library only some 0.92% were active in any assay of this set; here they are far more common.
Rv3671c protease: Rv3671c serine protease inhibitors, primary screen, biochemical, fluorescence polarization, M. tuberculosis H37Rv; P9WHR9; inhibition, % at 5.96 µM; 320,000 compounds, 0.048% hits; in the data active means inhibition above about 38%;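 further: extracellular domain of Rv3671c used as enzyme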
Target sequence (P9WHR9 whole entry, looked up, the tested form may be a part): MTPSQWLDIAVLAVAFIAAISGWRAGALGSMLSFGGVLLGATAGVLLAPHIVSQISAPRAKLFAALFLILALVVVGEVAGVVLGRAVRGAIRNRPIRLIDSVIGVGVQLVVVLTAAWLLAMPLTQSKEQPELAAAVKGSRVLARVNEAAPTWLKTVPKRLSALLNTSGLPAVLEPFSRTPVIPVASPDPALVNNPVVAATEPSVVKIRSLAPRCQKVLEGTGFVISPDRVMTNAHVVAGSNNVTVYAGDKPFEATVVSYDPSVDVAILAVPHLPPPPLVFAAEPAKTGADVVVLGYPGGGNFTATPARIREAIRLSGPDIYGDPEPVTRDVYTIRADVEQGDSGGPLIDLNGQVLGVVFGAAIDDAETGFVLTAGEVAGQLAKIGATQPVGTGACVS
RecA splice inh: Mtb RecA intein splicing inhibitors, primary screen, biochemical, fluorescence, HTS. 290,000 compounds, 0.75% hits. Protein RecA (Mycobacterium tuberculosis (strain ATCC 25618 / H37Rv)), P9WHJ3. cell-free RecA intein splicing. inhibition, % (no concentration beside the values). AID 2221, 2009; in the data active means inhibition above about 30%
FadD28 binding: inhibitors of FadD28 bisubstrate probe binding, primary screen, biochemical, fluorescence polarization, single point | Mycobacterium tuberculosis FadD28 fatty-acid-AMP ligase | inhibition, % at 12.5 µM | 360,000 compounds, 0.22% hits | AID 588549, 2011; in the data active means inhibition above about 8.5%, passing the limit was not always enough
Mtb hypoxia inh: PubChem AID 1159583. M. tuberculosis hypoxia-regulated fluorescent reporter, fluorescence. fluorescence inhibition, % (no concentration beside the values). 300,000 compounds, 0.1% hits; in the data active means fluorescence inhibition mostly above about 23%, no sharp cut-off; inactive means mostly below about 17%
Mtb UGM inh: M. tuberculosis UGM enzyme inhibitors, primary screen, biochemical, fluorescence polarization, single point | 320,000 compounds, 0.06% hits | purified UGM, fluorescence polarization probe displacement | inhibition, % at 10 µM; in the data active means inhibition above about 10%, passing the limit was not always enough
GFP chromophore: counter-screen: blocks GFP chromophore formation, dose response, counter-screen, biochemical, fluorescence, homogeneous. shares compounds with RecA splice inh. cell-free GFP chromophore formation. EC50, µM. 2,100 compounds, 83% hits. AID 434968, 2010; call rule not given here
Numbers stand for hits; 0 = inactive; - = no result shown.

SMILES | Rv3671c protease | RecA splice inh | FadD28 binding | Mtb hypoxia inh | Mtb UGM inh | GFP chromophore
CCN1C(=O)C2C(c3ccc(-c4ccc(F)cc4)cc3)N[C@@](C)(C(=O)OC)C2C1=O (stereo not given in full) | - | - | - | 0 | - | -
Cc1sc(NC(=O)CSC2=NCCS2)nc1-c1ccccc1 | 0 | 45 | 0 | - | 0 | 0
O=C(CC1CC=CCCCCC(=O)OCC2CCCN2C1=O)NC(CO)Cc1ccccc1 (stereo not given) | - | - | - | 0 | - | -
Cc1cc(C)c[n+](C2=C([O-])c3ccccc3C(=O)/C2=N\S(=O)(=O)c2cccs2)c1 | 0 | 0 | 0 | 0 | 0 | -
O=C(N/N=C/c1cccc2ccccc12)c1cccc(F)c1 | 0 | 0 | 0 | - | 0 | -
CC(C)S(=O)(=O)C1=NSC2=NC(=O)/C(=C\c3ccc(OC(=O)c4ccco4)cc3)C(=N)N21 | 0 | 34 | 0 | 0 | 0 | 0
O=S(=O)(Nc1ccc(-n2cnnn2)cc1)c1ccc(F)c(F)c1F | 0 | 30 | 0 | 0 | 0 | 0
CC(O)C1CNC(=O)C(=O)N1CC1CCCCC1 (stereo not given) | - | - | - | 0 | - | -
CCN1C(=O)C2C(c3ccc(C)cc3)N3C(=O)N(c4cccc(Cl)c4)C(=O)[C@@]3(C)C2C1=O (stereo not given in full) | - | - | - | 0 | - | -
CC(=NNC(=O)CC1N=C(Cc2ccccc2)NNC1=O)c1ccncc1 (stereo not given) | - | - | - | 0 | - | -
Nn1c(Cc2ccccc2)n[nH]c1=S | 0 | 0 | 0 | 0 | 0 | -
Cc1cc[n+](C2=C([O-])c3ccccc3C(=O)/C2=N\S(=O)(=O)c2cccs2)cc1C | 0 | 32 | 0 | 0 | 0 | 6.7
N#CC1=C(N)N(c2ccccc2)C(c2ccccc2)C1(C#N)C#N (stereo not given) | 0 | 43 | 0 | 0 | 0 | 31
CN1CCN(C(=O)C2=CC(c3csc4ccccc34)CC(OCCCCO)O2)CC1 (stereo not given) | - | - | - | 0 | - | -
CC(C=Cc1cccnc1)=CC(=O)O | - | - | - | 0 | - | -
COc1ccc(OC)c(C2C(C#N)=C(N)Oc3c2c(C)nn3-c2ccc(C)cc2)c1 (stereo not given) | 0 | 43.8 | 0 | - | 0 | 29.4
CC(C)CC1COCCS(=O)(=O)N1Cc1cccc(Cl)c1 (stereo not given) | - | - | - | 0 | - | -
O=[N+]([O-])c1cc(S(=O)(=O)C(F)(F)F)ccc1Sc1nc2ccccc2s1 | 0 | 85 | 0 | - | 0 | 0.25
N#C/C(=C\c1cc(Cl)c(OCc2ccc(Cl)cc2)c(Cl)c1)C(N)=O | 0 | 44.4 | - | - | 0 | 0
CC1CN=C(Nc2ccccc2)N1CCc1ccccc1 (stereo not given) | - | - | - | 0 | - | -
CC(C)c1nnc(NC(=O)CCS(=O)(=O)c2nc(-c3cccs3)cc(C(F)(F)F)n2)s1 | 0 | 32 | 0 | 0 | 0 | 0
COc1cc(NCCCCCCCN)c2ncccc2c1 | 0 | 72.1 | 0 | 0 | 0 | 5.23
O=Cc1[nH]c2ccccc2c1N(C(=O)CCl)c1ccc([N+](=O)[O-])cc1 | 0 | 0 | 0 | - | 0 | -
CC(=NNC(=O)C1(C)CC1(Br)Br)c1ccc(NC(=O)c2ccc(C)o2)cc1 (stereo not given) | - | - | - | 0 | - | -
O=C(O)c1ccccc1-c1ccccc1C(=O)Nc1ccc(-c2nc3cc(Cl)ccc3o2)cc1 | 0 | 35.7 | 0 | - | 0 | 16.9
SMILES | Rv3671c protease | RecA splice inh | FadD28 binding | Mtb hypoxia inh | Mtb UGM inh | GFP chromophore
Cc1[nH][nH]c(=O)c1C(c1cc(Br)ccc1O)c1c(C)[nH][nH]c1=O | 0 | 97 | 0 | 0 | 0 | 0.53
COc1ccccc1-c1cc(C(F)(F)F)nc(N2CCCC2)n1 | 0 | - | 0 | 0 | 0 | -
CC(=O)CC(O)CC(=O)C1OC(=O)CCCCCCCc2ccccc21 (stereo not given) | - | - | - | 0 | - | -
O=C(Cc1cc(=O)[nH][nH]1)NN=Cc1ccccc1[N+](=O)[O-] | - | - | - | 0 | - | -
Cc1ccc(C(c2cc(Br)ccc2O)N2CCSCC2)cc1 (stereo not given) | 0 | 0 | 0 | 0 | 0 | -
Cc1cccn2c(CNCC3(c4ccccc4)CCCC3)c(C(=O)N3CCOCC3)nc12 | 0 | 0 | 0 | 0 | 0 | 0
COc1ccc(-c2c[nH]c(=O)[nH]c2=O)cc1OC | 0 | 0 | 0 | 0 | 0 | -
